From PubChem BioAssay (NCI)
Values joined by “and” are separate entries in the source; they are usually repeats but may differ in a detail not shown here. Identical values can stand only once. The panel holds about 79,000 compounds, 15% with a hit somewhere; the sample as a whole holds those more often. A structure can be active in one record and inactive in another. Active and inactive are the calls of the source. No stated cut-off is given here; in the data, active means growth inhibition above about 70%; inactive means the rest.

Tests used:
[1] = NCI Yeast Anticancer Drug Screen. Data for the mlh1 strain (AID 171);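 further: 0% = growth of vehicle-treated control cultures of the same strain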; settings: S. cerevisiae mlh1 strain growth inhibition, stronger effect = higher value
Procedure, shortened: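 Vehicle-normalised growth inhibition of a repair- or checkpoint-altered yeast strain following compound treatment.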

[2] = NCI Yeast Anticancer Drug Screen. Data for the sgs1 strain (AID 173);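 further: 0% = growth of vehicle-only control cultures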; settings: S. cerevisiae sgs1 mutant, stronger effect = higher value
Procedure, shortened: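 Screen format: yeast with repair or checkpoint alterations, compound exposure, growth read relative to vehicle.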

[3] = NCI Yeast Anticancer Drug Screen. Data for the mlh1 rad18 strain (AID 175); settings: S. cerevisiae mlh1 rad18 strain growth inhibition, stronger effect = higher value
Procedure, shortened: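 Vehicle-treated cultures served as the reference for growth inhibition in a yeast strain carrying DNA damage repair alterations exposed to each compound.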

[4] = NCI Yeast Anticancer Drug Screen. Data for the rad18 strain (AID 177); settings: S. cerevisiae rad18 mutant growth inhibition, stronger effect = higher value
Procedure, shortened: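 Test articles were incubated with altered yeast defective in DNA damage repair. Results are given as inhibition of growth versus vehicle.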

[5] = NCI Yeast Anticancer Drug Screen. Data for the wt1 strain (AID 149);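 further: 0% = growth of vehicle-treated wt1 cultures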; settings: S. cerevisiae wt1 strain (SPY 50644) growth inhibition, stronger effect = higher value
Procedure, shortened: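 Measured: growth of wt1 yeast under compound versus vehicle treatment, reported as inhibition.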

[6] = NCI Yeast Anticancer Drug Screen. Data for the rad50EPP+ strain (AID 151);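 further: 0% = growth of vehicle-treated control cultures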; settings: S. cerevisiae rad50 mutant strain, stronger effect = higher value
Procedure, shortened: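 In this screen, rad50EPP+ yeast were exposed to compounds. Growth inhibition was scored against vehicle-treated controls.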

[7] = NCI Yeast Anticancer Drug Screen. Data for the rad50 strain (AID 155);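 further: 0% = growth of vehicle-only cultures of the same strain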; settings: S. cerevisiae rad50 strain growth inhibition, stronger effect = higher value
Procedure, shortened: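 Growth of the mutant yeast was measured after compound exposure and referenced to vehicle-treated cultures.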

[8] = NCI Yeast Anticancer Drug Screen. Data for the mec2-1 strain (AID 157); settings: S. cerevisiae mec2-1 strain, stronger effect = higher value
Procedure, shortened: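 Vehicle-treated cultures served as reference for growth inhibition of compound-exposed mec2-1 yeast.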

[9] = NCI Yeast Anticancer Drug Screen. Data for the rad14 strain (AID 159);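 further: 0% = growth of vehicle-treated control cultures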; settings: S. cerevisiae rad14 strain growth inhibition, stronger effect = higher value
Procedure, shortened: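 Here, inhibition of yeast growth was measured after compound exposure, using a strain with a genetic defect in DNA damage repair and vehicle-treated cultures as the reference.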

[10] = NCI Yeast Anticancer Drug Screen. Data for the sgs1 mgt1 strain (AID 161);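 further: 0% = growth of cultures given vehicle only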; settings: S. cerevisiae sgs1 mgt1 strain, stronger effect = higher value
Procedure, shortened: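 Read-out: growth inhibition vs vehicle controls. Cells: mutant yeast strain deficient in DNA damage repair.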

[11] = NCI Yeast Anticancer Drug Screen. Data for the CLN2oe strain (AID 163);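 further: 0% = growth of vehicle-only control cultures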; settings: S. cerevisiae CLN2oe strain, stronger effect = higher value
Procedure, shortened: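 Inhibition relative to vehicle-treated yeast is reported. Cells: strain with genetic alteration in cell-cycle control, grown with compound.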

[12] = NCI Yeast Anticancer Drug Screen. Data for the cln2 rad14 strain (AID 165);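 further: 0% = growth equal to vehicle treated cultures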; settings: S. cerevisiae cln2 rad14 strain, stronger effect = higher value
Procedure, shortened: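 Each compound was tested on cln2 rad14 yeast. Inhibition of growth was calculated against vehicle-exposed controls.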

[13] = NCI Yeast Anticancer Drug Screen. Data for the bub3 strain (AID 167); settings: S. cerevisiae bub3 mutant strain, stronger effect = higher value
Procedure, shortened: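 Whole-cell yeast assay. The mutant strain was incubated with compounds, and growth inhibition was determined by comparison with vehicle-treated cells.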

[14] = NCI Yeast Anticancer Drug Screen. Data for the wt2 strain (AID 169);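 further: 0% = growth of vehicle-treated yeast cultures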; settings: S. cerevisiae wt2 strain growth inhibition, stronger effect = higher value
Procedure, shortened: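 Inhibition of yeast growth was determined after compound treatment, normalised to controls receiving only vehicle.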

[15] = NCI Yeast Anticancer Drug Screen. Data for the mgt1 strain (AID 153); settings: S. cerevisiae mgt1 mutant growth inhibition, stronger effect = higher value
Procedure, shortened: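 mgt1 strain exposed; growth vs vehicle control recorded as inhibition.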

[16] = NCI Yeast Anticancer Drug Screen. Data for the rad52 strain (AID 147);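 further: 0% = growth of vehicle-treated control cultures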; settings: S. cerevisiae rad52 mutant growth inhibition, stronger effect = higher value
Procedure, shortened: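 Vehicle-treated cultures served as the reference for growth inhibition of compound-exposed yeast bearing a DNA repair mutation.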

[17] = at 5.0 µM (retest, dose inferred, filed as 0.5)
[18] = at 50.0 µM (retest, dose inferred, filed as 5.0)

Measured: growth inhibition

Nc1nc(N)c2cc(Sc3ccc4ccccc4c3)ccc2n1
active: [1]; at 11.0 µM 79% | [1]; at 33.0 µM 95% | [1]; at 100.0 µM 93% | [2]; at 11.0 µM 80% | [2]; at 33.0 µM 94% | [2]; at 100.0 µM 91% | [3]; [18] 96% | [3]; at 50.0 µM 83.8% | [4]; at 11.0 µM 78% | [4]; at 33.0 µM 93% | [4]; at 100.0 µM 93%
inactive: [1]; at 1.2 µM -11% | [1]; at 3.7 µM 22% | [2]; at 1.2 µM 3% | [2]; at 3.7 µM 38% | [3]; [17] 60% | [4]; at 1.2 µM -6% | [4]; at 3.7 µM 27%

CCn1ncc(N=O)c1N
81.4% (active) and 51% (inactive): [13]; at 50.0 µM
70.2% (active) and 51.5% (inactive): [7]; at 50.0 µM
active: [6]; at 100.0 µM 71% | [13]; at 100.0 µM 78% | [3]; [18] 73% | [4]; at 100.0 µM 74%
inactive: [5]; at 1.2 µM 6% | [5]; at 3.7 µM 14% | [5]; at 11.0 µM 23% | [5]; at 33.0 µM 24% | [5]; at 100.0 µM 39% | [6]; at 1.2 µM 0% | [6]; at 3.7 µM -4% | [6]; at 11.0 µM 3% | [6]; at 33.0 µM 28% | [7]; at 1.2 µM -1% | [7]; at 3.7 µM -1% | [7]; [17] 27% | [7]; at 11.0 µM 6% | [7]; at 33.0 µM 24% | [7]; [18] 61% | [7]; at 100.0 µM 54% | [8]; at 1.2 µM 3% | [8]; at 3.7 µM 11% | [8]; [17] 8% | [8]; at 11.0 µM 23% | [8]; at 33.0 µM 37% | [8]; [18] 35% | [8]; at 50.0 µM 67% and 42% | [8]; at 100.0 µM 57% | [9]; at 1.2 µM -2% | [9]; at 3.7 µM 4% | [9]; at 11.0 µM 15% | [9]; at 33.0 µM 32% | [9]; at 100.0 µM 41% | [10]; [17] 21% | [10]; [18] 61% | [10]; at 50.0 µM 62.5% and 19.6% | [11]; at 1.2 µM -6% | [11]; at 3.7 µM -5% | [11]; at 11.0 µM 15% | [11]; at 33.0 µM 43% | [11]; at 100.0 µM 53% | [12]; [17] 9% | [12]; [18] 12% | [12]; at 50.0 µM 35.1% and 40.8% | [13]; at 1.2 µM 2% | [13]; at 3.7 µM 9% | [13]; [17] 41% | [13]; at 11.0 µM 33% | [13]; at 33.0 µM 64% | [13]; [18] 68% | [14]; at 1.2 µM 6% | [14]; at 3.7 µM 18% | [14]; at 11.0 µM 26% | [14]; at 33.0 µM 25% | [14]; at 100.0 µM 39% | [1]; at 1.2 µM 3% | [1]; at 3.7 µM 5% | [1]; at 11.0 µM 20% | [1]; at 33.0 µM 35% | [1]; at 100.0 µM 53% | [3]; [17] 33% | [4]; at 1.2 µM 1% | [4]; at 3.7 µM 8% | [4]; at 11.0 µM 9% | [4]; at 33.0 µM 51%
87.3% (active) and 26.6% (inactive): [3]; at 50.0 µM

[Pt].c1ccc(P(CCP(c2ccccc2)c2ccccc2)CCP(c2ccccc2)c2ccccc2)cc1
inactive: [5]; at 1.2 µM -1% | [5]; at 3.7 µM 6% | [5]; at 11.0 µM 19% | [6]; at 1.2 µM -8% | [6]; at 3.7 µM -1% | [6]; at 11.0 µM 11% | [6]; at 33.0 µM 61% | [15]; at 1.2 µM -5% | [15]; at 3.7 µM -18% | [15]; at 11.0 µM 2% | [9]; at 1.2 µM 4% | [9]; at 3.7 µM -2% | [9]; at 11.0 µM 22% | [11]; at 1.2 µM -18% | [11]; at 3.7 µM -4% | [11]; at 11.0 µM 4% | [14]; at 1.2 µM -7% | [14]; at 3.7 µM -4% | [14]; at 11.0 µM 2% | [1]; at 1.2 µM 5% | [1]; at 3.7 µM -5% | [1]; at 11.0 µM -1% | [2]; at 1.2 µM 2% | [2]; at 3.7 µM 5% | [2]; at 11.0 µM 41% | [4]; at 1.2 µM -33% | [4]; at 3.7 µM 6% | [4]; at 11.0 µM 20%
active: [5]; at 33.0 µM 94% | [5]; at 100.0 µM 90% | [6]; at 100.0 µM 85% | [15]; at 33.0 µM 92% | [15]; at 100.0 µM 94% | [9]; at 33.0 µM 81% | [9]; at 100.0 µM 91% | [11]; at 33.0 µM 95% | [11]; at 100.0 µM 88% | [14]; at 33.0 µM 83% | [14]; at 100.0 µM 93% | [1]; at 33.0 µM 94% | [1]; at 100.0 µM 92% | [2]; at 33.0 µM 96% | [2]; at 100.0 µM 94% | [4]; at 33.0 µM 94% | [4]; at 100.0 µM 83%

COC(=O)c1oc([N+](=O)[O-])c(Cl)c1Cl
active: [16]; at 1.2 µM 78% | [16]; at 11.0 µM 71% | [16]; at 33.0 µM 95% | [16]; at 100.0 µM 99% | [6]; at 1.2 µM 95% | [6]; at 3.7 µM 93% | [6]; at 11.0 µM 93% | [6]; at 33.0 µM 98% | [6]; at 100.0 µM 98% | [7]; at 1.2 µM 95% | [7]; at 3.7 µM 79% | [7]; at 11.0 µM 86% | [7]; at 33.0 µM 96% | [7]; [18] 99% | [7]; at 50.0 µM 97% | [7]; at 100.0 µM 98% | [8]; at 1.2 µM 94% | [8]; at 3.7 µM 70% | [8]; at 11.0 µM 73% | [8]; at 33.0 µM 99% | [8]; [18] 100% | [8]; at 50.0 µM 99.7% | [8]; at 100.0 µM 99% | [9]; at 1.2 µM 99% | [9]; at 3.7 µM 71% | [9]; at 11.0 µM 90% | [9]; at 33.0 µM 99% | [9]; at 100.0 µM 99% | [10]; [18] 99% | [10]; at 50.0 µM 99% | [11]; at 1.2 µM 98% | [11]; at 11.0 µM 79% | [11]; at 33.0 µM 92% | [11]; at 100.0 µM 99% | [12]; [18] 99% | [12]; at 50.0 µM 98.5% | [13]; at 1.2 µM 71% | [13]; at 33.0 µM 97% | [13]; [18] 100% | [13]; at 50.0 µM 99.2% | [13]; at 100.0 µM 98% | [14]; at 11.0 µM 74% | [14]; at 33.0 µM 99% | [14]; at 100.0 µM 99% | [1]; at 1.2 µM 77% | [1]; at 11.0 µM 78% | [1]; at 33.0 µM 99% | [1]; at 100.0 µM 99% | [2]; at 1.2 µM 82% | [2]; at 11.0 µM 78% | [2]; at 33.0 µM 96% | [2]; at 100.0 µM 96% | [3]; [18] 99% | [3]; at 50.0 µM 99.5% | [4]; at 1.2 µM 93% | [4]; at 3.7 µM 92% | [4]; at 11.0 µM 89% | [4]; at 33.0 µM 98% | [4]; at 100.0 µM 99%
inactive: [16]; at 3.7 µM 66% | [7]; [17] 21% | [8]; [17] 35% | [10]; [17] 36% | [11]; at 3.7 µM 45% | [12]; [17] 10% | [13]; at 3.7 µM 41% | [13]; [17] 47% | [13]; at 11.0 µM 34% | [14]; at 1.2 µM 64% | [14]; at 3.7 µM 51% | [1]; at 3.7 µM 62% | [2]; at 3.7 µM 57% | [3]; [17] 58%
